PME-1 primary = PME-1 inhibitors via competitive probe labeling, primary screen, biochemical, fluorescence polarization, FP-Rh probe, HTS. recombinant PME-1. 320,000 tested, 0.53% active. inhibition, % at 5.9 µM. Protein phosphatase methylesterase 1 (Homo sapiens), Q9Y570;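 active means inhibition above the campaign mean of all compounds plus 3 SD, cut at about 26% in these data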;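 further: competitive labeling of PME-1 active site by serine hydrolase directed probe; 0% = PME-1 with DMSO and 100% = wells lacking PME-1 enzyme; inhibitors block probe labeling so polarization falls and inhibition rises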
pPAFAH FP inh = pPAFAH enzyme inhibitors, primary screen, biochemical, fluorescence polarization, human; recombinant pPAFAH, FP-rhodamine probe fluorescence polarization; Platelet-activating factor acetylhydrolase (Homo sapiens), Q13093; 330,000 tested, 1.5% active; AID 463082, 2010; inhibition, % at 3.39 µM;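 active means inhibition above the mean inhibition across the screen plus 3 SD, cut at about 25% in these data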;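 further: inhibitors block binding of the rhodamine activity-based probe so polarization drops; 0% = enzyme with DMSO and 100% = wells lacking pPAFAH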
Target sequence (Q13093 whole entry, looked up): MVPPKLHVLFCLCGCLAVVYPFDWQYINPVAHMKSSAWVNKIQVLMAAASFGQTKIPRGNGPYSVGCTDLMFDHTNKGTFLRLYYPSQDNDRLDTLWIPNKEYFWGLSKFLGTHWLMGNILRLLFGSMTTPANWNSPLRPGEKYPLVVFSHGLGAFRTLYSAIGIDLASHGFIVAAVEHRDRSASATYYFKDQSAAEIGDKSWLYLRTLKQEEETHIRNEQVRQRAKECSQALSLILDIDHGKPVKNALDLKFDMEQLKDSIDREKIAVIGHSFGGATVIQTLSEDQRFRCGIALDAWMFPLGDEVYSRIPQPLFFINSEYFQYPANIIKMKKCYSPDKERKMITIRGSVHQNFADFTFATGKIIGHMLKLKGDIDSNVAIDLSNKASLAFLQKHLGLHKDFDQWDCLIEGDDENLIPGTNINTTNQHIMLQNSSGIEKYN
PAFAH1B2 FP inh = PAFAH1B2 enzyme inhibitors, primary screen, biochemical, fluorescence polarization, human. Platelet-activating factor acetylhydrolase IB subunit alpha2 (Homo sapiens), P68402. recombinant PAFAH1B2, FP-rhodamine activity probe. inhibition, % at 3.39 µM. 340,000 tested, 1.2% active;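 active means inhibition above the mean of all tested compounds plus 3 SD, cut at about 24% in these data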;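 further: 0% = enzyme with DMSO and 100% = wells lacking PAFAH1B2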
Target sequence (P68402 whole entry, looked up): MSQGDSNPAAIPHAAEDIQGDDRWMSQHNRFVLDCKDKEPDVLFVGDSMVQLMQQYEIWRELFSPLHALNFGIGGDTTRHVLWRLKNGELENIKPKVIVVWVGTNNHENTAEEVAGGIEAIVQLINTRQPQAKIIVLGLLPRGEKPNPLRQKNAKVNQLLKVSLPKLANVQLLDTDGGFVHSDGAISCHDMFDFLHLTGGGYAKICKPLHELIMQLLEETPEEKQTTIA
PAFAH1B3 inh = PAFAH1B3 enzyme inhibitors, primary screen, biochemical, fluorescence polarization, human | Platelet-activating factor acetylhydrolase IB subunit alpha1 (Homo sapiens), Q15102 | recombinant PAFAH1B3, FP-rhodamine probe | inhibition, % at 3.39 µM | 340,000 tested, 0.28% active | AID 492972, 2010;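 active means inhibition above the screen-wide average of all tested compounds plus 3 SD, cut at about 25% in these data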;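 further: 0% = enzyme with DMSO only and 100% = wells lacking PAFAH1B3 protein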
PAFAH2 FP inh = PAFAH2 enzyme inhibitors, primary screen, biochemical, fluorescence polarization, human; Platelet-activating factor acetylhydrolase 2, cytoplasmic (Homo sapiens), Q99487; recombinant PAFAH2, FP-rhodamine activity probe; inhibition, % at 3.39 µM; 340,000 tested, 0.99% active;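 active means inhibition above the mean over all tested compounds plus 3 SD, cut at about 30% in these data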;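 further: inhibitors block probe labeling of enzyme so polarization drops; 0% = enzyme with DMSO and 100% = wells lacking PAFAH2 protein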
Fam108B inh = mouse Fam108B serine hydrolase inhibitors, primary screen, counter-screen for RBBP9 inhibitor project, biochemical, fluorescence polarization; recombinant Fam108B, FP-Rh probe fluorescence polarization; inhibition, % at 9.51 µM; 300,000 tested, 0.33% active; AID 1947, 2009;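 active means inhibition above the screen mean inhibition plus 3 SD, computed separately per campaign, cut at about 18% in these data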;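 further: inhibitors lower polarization as less probe binds the enzyme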
* hit, by the source's call; · = no result given. An excerpt weighted towards active compounds, which were near 2.9% of everything screened.

SMILES | PME-1 primary | pPAFAH FP inh | PAFAH1B2 FP inh | PAFAH1B3 inh | PAFAH2 FP inh | Fam108B inh
Cc1nc(CS(=O)(=O)c2ccc(Cl)cc2)sc1C(=O)O | 3 | -4 | 25* | 7 | 21 | 3
Cc1nc(N)nc(N)c1Oc1ccc(Cl)cc1 | · | · | 7 | 4 | -1 | ·
O=C(COC(=O)c1ccc(N2CCOCC2)c([N+](=O)[O-])c1)Nc1ccc2c(c1)OCO2 | 1 | 21 | 6 | 8 | -7 | -3
CCN(CC(=O)Nc1c(F)cccc1F)C(=O)CCc1ccc(OC)cc1 | 41* | 3 | 3 | 2 | 2 | -1
COc1cc(/C=C2\SC(=O)N(Cc3ccc(F)cc3)C2=O)cc([N+](=O)[O-])c1O | · | · | 5 | 5 | 29 | ·
CCC(=O)N1CCc2cc(S(=O)(=O)CCC(=O)Nc3ccc(F)c(F)c3)ccc21 | 0 | 4 | 3 | -3 | -1 | 2
O=C(CNS(=O)(=O)c1ccccc1)NCC(=O)OCc1ccc(Br)cc1 | -4 | 8 | 45* | 3 | 18 | 7
Cc1ccc(/C=C2\SC(=S)N(CCCC(=O)Nc3ccccc3C(=O)O)C2=O)cc1 | 5 | 1 | 19 | 3 | 29 | -1
CCN1CCCC1CNC(=O)c1ccc(Sc2ccc(F)cc2)c([N+](=O)[O-])c1 (stereo not drawn) | 3 | -2 | 1 | 9 | 6 | 3
CC1CCN(S(=O)(=O)c2ccc(Cl)s2)CC1 | · | 1 | 25* | 8 | -7 | ·
O=c1c(O)c(-c2ccc(O)c(O)c2)oc2cc(O)ccc12 | · | · | 15 | 38* | 66* | ·
COc1ccc2ccc3c(c2c1)N=CC1(O3)N(C)c2ccccc2C1(C)C (stereo not drawn) | 9 | 33* | 1 | 14 | 5 | 3
Cc1cc(C)c(OCC(=O)OCC(=O)NC2CCC(C)CC2)c(C)c1 (stereo not drawn) | 4 | 26* | 6 | 3 | -3 | 0
O=C(COC(=O)c1ccc(C(F)(F)F)cc1)Nc1cccc(S(=O)(=O)NC2=NCCCCC2)c1 | · | 22 | 3 | 5 | 21 | ·
COc1cc(/C=C/c2ccc3c(Br)cc(Br)c(O)c3n2)ccc1O | 23 | 34* | 6 | 22 | 6 | 4
CCCCC(=O)c1c(O)c2ccccc2oc1=O | -2 | 11 | -1 | 6 | 1 | 3
O=c1cc(-c2ccccc2Cl)oc2ccc([N+](=O)[O-])c(O)c12 | 12 | 3 | 4 | 4 | 4 | 6
COc1cc(C2Nc3ccc4ncccc4c3C3=C2C(=O)CCC3)cc(OC)c1O (stereo not drawn) | 1 | 7 | 0 | 8 | 3 | 1
COc1ccc(C/C(=N\OC(C)=O)c2ccc(OC)cc2)cc1 | -3 | 2 | 30* | 1 | 2 | 1
CCOC(=O)CCCCC(=O)c1[nH]c(=O)[nH]c1CSc1nc2ccccc2[nH]1 | -3 | 4 | 25* | 24 | 27 | 1
O=C(OCC(=O)c1ccc[nH]1)c1ccc(Br)cc1 | -2 | 13 | 5 | -4 | 10 | ·
O=C(COC(=O)c1ccc(O)cc1)NC(=O)NCc1ccccc1 | -1 | 4 | 5 | 8 | 11 | ·
O=C1NC(=Nc2ccccc2Cl)S/C1=C\c1cccc([N+](=O)[O-])c1O | 6 | 34* | 14 | 22 | 50* | 12
COCCCN(C(=S)NC(=O)c1ccc(C(C)(C)C)cc1)c1c(N)n(Cc2ccccc2)c(=O)[nH]c1=O | 0 | 8 | 27* | 5 | 9 | -1
CCOc1ccccc1C1CC(=O)NC(SCC(=O)Nc2nccs2)=C1C#N (stereo not drawn) | -1 | 1 | -1 | 2 | -7 | -1
SMILES | PME-1 primary | pPAFAH FP inh | PAFAH1B2 FP inh | PAFAH1B3 inh | PAFAH2 FP inh | Fam108B inh
COc1ccc(C(C)NC(=S)NCc2ccc(F)cc2)cc1OC (stereo not drawn) | 5 | -7 | -4 | -5 | 0 | 2
CC(C)NC(=S)N/N=C1\CCCCC1C1CCCCC1 (stereo not drawn) | 2 | 8 | 29* | 7 | 5 | 4
O=C1NC[C@@H](c2ccccc2)OC(=O)[C@H](Cc2ccc(F)cc2)C/C=C\C[C@H]1CC(=O)N(CCO)Cc1ccccc1 | · | -1 | 29* | 7 | 5 | ·
Cc1ccc(C(=O)N(CCc2ccccc2)Cc2ccccc2)cc1S(=O)(=O)N1CCOCC1 | · | · | 5 | 8 | 3 | ·
O=C(c1ccc2nc(-c3ccco3)c(-c3ccco3)nc2c1)N1CCN(c2ccccc2)CC1 | 4 | 23 | -1 | 13 | 10 | 0
O=C(CCCCCBr)N1CCC(CC2CC(c3cccc(Br)c3)=NO2)(C(=O)NCC2CCCCC2)CC1 (stereo not drawn) | 2 | 25* | 2 | 7 | 8 | 0
O=[N+]([O-])c1cccc(C(=Nc2ccccc2)NO)c1 | -6 | 5 | 4 | -3 | -5 | -1
Nc1c(C(=O)c2ccccc2)sc2snc(SCC(=O)c3ccccc3)c12 | 13 | 27* | 15 | 15 | 44* | 12
O=C(CSc1ccccc1)NCC1(N2CCCCC2)CCCCC1 | -5 | 34* | -2 | 5 | 0 | -4
CCOc1ccccc1OCCC(=O)OCC(=O)Nc1c(C)cc(C)cc1C | 0 | 15 | 0 | 3 | 4 | -2
OC(c1ccccc1)(c1ccc(F)cc1)C(c1ccccc1)N1CCOCC1 (stereo not drawn) | -7 | 0 | 33* | 2 | -1 | 1
COc1cc(C2OC(=O)c3ccccc3S2)cc(OC)c1OC (stereo not drawn) | 6 | 3 | 2 | 7 | 6 | -2
NC(=O)CC(NC(=O)Cc1cccc2ccccc12)c1ccc(NCCc2ccc(F)cc2)c([N+](=O)[O-])c1 (stereo not drawn) | -2 | -4 | 16 | -13 | -5 | -9
O=S(=O)(Nc1nc(-c2ccccc2)cs1)c1cc(Cl)ccc1Cl | 14 | 28* | -3 | -6 | 21 | -3
CC(/C=N/NC(=O)CSc1nnc(SCc2ccccc2)s1)=C\c1ccco1 | -6 | 27* | 0 | 9 | 7 | -3
N#C/C(=C\c1cccc(Cl)c1)C(=O)c1ccccc1 | · | · | 7 | 21 | 9 | ·
N/C(=C\C(=O)c1cc(Cl)ccc1O)C(Cl)(Cl)Cl | -2 | 4 | 0 | 79* | 15 | -1
O=C(NCCc1ccccc1)C(c1ccccc1F)N(C(=O)c1csnn1)C1CC1 (stereo not drawn) | 3 | 4 | 0 | 5 | -7 | -2
Cc1cccc(C)c1NC(=O)c1cccc2c1-c1ccccc1C2=O | -1 | -1 | 0 | 3 | -5 | 0
CN(C)c1ccc(NC(=O)Nc2ccc3snnc3c2)cc1 | 32* | 4 | 7 | 5 | 6 | 9
